ANO1 block: mouse TMEM16A channel inhibition, primary screen; Q8BHY3; HEK293 TMEM16A/YFP iodide influx fluorescence, ionomycin; normalized B-score (activity score, 25-100; higher = stronger inhibition) at 10 µM; 310,000 tested, 1.2% active;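 active means ratio plate-corrected score three or more library SD toward inhibition, starting fluorescence score within five deviations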;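 further: score derived from kinetic fluorescence span divided by baseline fluorescence per well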
Target sequence (Q8BHY3 whole entry, looked up): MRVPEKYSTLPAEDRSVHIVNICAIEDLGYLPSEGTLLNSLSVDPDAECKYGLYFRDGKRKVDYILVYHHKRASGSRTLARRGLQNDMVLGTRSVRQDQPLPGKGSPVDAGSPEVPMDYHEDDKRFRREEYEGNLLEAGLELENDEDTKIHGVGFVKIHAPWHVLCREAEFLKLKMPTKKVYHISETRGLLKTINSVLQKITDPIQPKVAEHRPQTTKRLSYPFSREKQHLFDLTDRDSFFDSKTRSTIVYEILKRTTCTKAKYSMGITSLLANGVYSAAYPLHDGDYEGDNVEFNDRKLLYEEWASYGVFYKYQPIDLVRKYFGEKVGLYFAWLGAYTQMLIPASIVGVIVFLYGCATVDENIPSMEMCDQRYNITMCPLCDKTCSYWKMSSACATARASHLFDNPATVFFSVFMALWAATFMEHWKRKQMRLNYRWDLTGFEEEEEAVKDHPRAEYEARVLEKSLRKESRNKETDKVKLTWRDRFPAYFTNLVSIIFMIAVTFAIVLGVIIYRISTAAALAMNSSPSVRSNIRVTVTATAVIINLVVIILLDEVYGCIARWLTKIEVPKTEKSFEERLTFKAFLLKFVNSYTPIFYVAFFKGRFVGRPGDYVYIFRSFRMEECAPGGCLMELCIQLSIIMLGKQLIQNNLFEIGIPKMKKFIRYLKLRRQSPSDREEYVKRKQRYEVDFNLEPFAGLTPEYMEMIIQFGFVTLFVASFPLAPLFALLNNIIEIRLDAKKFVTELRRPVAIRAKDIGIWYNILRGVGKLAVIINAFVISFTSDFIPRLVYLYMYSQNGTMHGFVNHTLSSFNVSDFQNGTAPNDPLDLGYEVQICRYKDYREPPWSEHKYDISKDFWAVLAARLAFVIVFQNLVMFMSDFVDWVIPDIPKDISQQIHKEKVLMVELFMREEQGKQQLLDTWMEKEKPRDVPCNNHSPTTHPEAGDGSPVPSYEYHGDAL
ANO1 activ: mouse TMEM16A channel activation, primary screen; Q8BHY3; AID 623877; HEK293 TMEM16A/YFP-H148Q/I152L, iodide quench fluorescence; active compounds read low; 340,000 tested, 0.3% active; B-score at 10 µM;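 active means fluorescence-ratio B-score plate-corrected deviation score at least 3 library SD below zero, with starting fluorescence score within 5 deviations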;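 further: channel opened by trigger with iodide after compound preincubation; score built on the fluorescence ratio of max minus min over baseline; more negative score means more quench and so TMEM16A activation or potentiation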
Cardiac RTF inh: cardiac RTF calcium desensitization; P19429+P45379; IANBD-labeled cardiac RTF, Ca2+ fluorescence; inhibition, % at 7.15 µM; 340,000 tested, 0.12% active; AID 493244;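 active means inhibition above the mean inhibition of all tested compounds plus 3 SD, cut at about 17% in these data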;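 further: assay run at fixed EC70 calcium of 1.6 mM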
CRFR2-BP ag: CRF-BP/CRF-R2 complex agonism | HEK293 CRF-R2/CRF-BP, calcium dye fluorescence (FLIPR); percent of saturating CRF peptide response | activation, % at 13.2 µM | 350,000 tested, 0.46% active | AID 588473;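 active means activation of at least 50%, plus an integration ratio under a set limit after plate pattern correction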
CRFR2-BP antag: CRF-BP/CRF-R2 complex antagonism | HEK293 CRF-R2/CRF-BP, CRF-induced calcium fluorescence | inhibition, % at 11.8 µM | 350,000 tested, 0.59% active | AID 588475;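 active means inhibition of the ligand-induced calcium signal above about 50% at the single tested concentration, limit read from the data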
cardiac RTF act: increases calcium sensitivity of human cardiac regulated thin filaments. P19429+P45379. IANBD-labeled TnC RTF fluorescence at EC20 calcium; 0% EC20 calcium, 100% full calcium. activation, % at 7.2 µM. 340,000 tested, 0.24% active;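 active means activation above the mean over all tested compounds plus 3 SD, cut at about 30% in these data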;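 further: rise in fluorescence read as greater calcium sensitivity of cardiac thin filaments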
Large screens that a line does not name were inactive. The list is not random: actives were taken first. Their share in the collection is about 2.4%.

C=CCOc1ccc(C2C(C(=O)c3ccco3)=C(O)C(=O)N2c2nnc(C)s2)cc1 (stereo not drawn)	ANO1 activ -8.92, CRFR2-BP antag 83.3
COc1ccc(C(=O)c2ccsc2N)cc1	cardiac RTF act 65
Cc1cc(C)n2nc(SCC(=O)NC(=O)c3ccccc3Cl)nc2n1	none (no result: ANO1 block)
CC(C)OC(=O)c1sc2nc(-c3ccccc3)ccc2c1N	none
CC(=O)N/N=C/c1cc(C(C)(C)C)cc(/C=N/NC(C)=O)c1O	CRFR2-BP ag 77 (no result: Cardiac RTF inh, cardiac RTF act)
COc1ccccc1N1CCN(CC(=O)Nc2c(C)n[nH]c2C)CC1	CRFR2-BP antag 67.6
O=C(Nc1cnccn1)Nc1ccc(Cl)cc1Cl	none
CCOC(=O)c1sc(NC(=O)CSc2nccc(C)n2)c(C#N)c1C	none
CC(=O)N1CCN(c2ccc(NC(=O)c3ccccc3Cl)cc2)CC1	none
CN(C)c1ccc(/C=C/c2nc3ccccc3c(=O)n2-c2ccc(C(=O)O)cc2)cc1	cardiac RTF act 538.0
Cc1cc(C)cc(N(C(=O)c2nsc(Cl)c2Cl)C(C(=O)NC2CCCC2)c2ccc(O)cc2)c1 (stereo not drawn)	CRFR2-BP antag 73
Cc1cccc(CN2CCN(Cc3cccc(-n4cccn4)c3)CC2CCO)n1 (stereo not drawn)	none (no result: Cardiac RTF inh, cardiac RTF act)
FC(F)(F)c1cccc(NC(=S)Nc2ccc(Cl)c(Cl)c2)c1	none (no result: Cardiac RTF inh, cardiac RTF act)
COc1ccc2[nH]c3c(c2c1)CCNC3c1ccc([N+](=O)[O-])o1 (stereo not drawn)	cardiac RTF act 33
CCOc1ccc(CNc2ccc(S(N)(=O)=O)cc2)cc1	ANO1 activ -5.1
CCOC(=O)c1c(C)[nH]c(O)c1C=Nc1ccc(Cl)cc1	none
CCSC1OC(C(COC(C)=O)OC(C)=O)C(OC(C)=O)C1NC(C)=S (stereo not drawn)	none (no result: ANO1 block)
COc1ccc(C2=NN(c3ccc(C=O)cc3)C(c3ccccc3)C2)cc1 (stereo not drawn)	none (no result: ANO1 activ, Cardiac RTF inh, cardiac RTF act)
CCNS(=O)(=O)c1ccc(CCC(=O)NCc2ccc3c(c2)OCO3)cc1	none
Cc1ccc(CSC(Nc2ccc(F)cc2)=C(C#N)C#N)cc1	CRFR2-BP ag 51, CRFR2-BP antag 72
C=CCn1c(SCC(=O)Nc2c(C)cccc2C)nnc1-c1ccncc1	CRFR2-BP antag 52.5
CC(C)CCN(C(=O)CCCSc1nc2ccccc2[nH]1)c1c(N)n(Cc2ccccc2)c(=O)[nH]c1=O	none
CCOC(=O)C1CCCN(C2=NC(=O)/C(=C/c3ccc(N(C)C)cc3)S2)C1 (stereo not drawn)	CRFR2-BP ag 69, cardiac RTF act 65
CC(=O)c1ccc(-n2c(-c3cc(-c4ccco4)[nH]n3)n[nH]c2=S)cc1	ANO1 activ -12
O=c1c2cc(Cl)ccc2nc(-c2ccccc2)n1O	none
COCCn1c(C)cc(C(=O)CSc2ccc3ccccc3n2)c1C	ANO1 block 25
CCCN(CC(=O)Nc1ccccc1OC)C(=O)c1ccc2c(c1)NC(=O)C(C)S2 (stereo not drawn)	none (no result: ANO1 block)
Cc1cc(C)c(S(=O)(=O)ON2C(=O)c3ccccc3C2=O)cc1C	none
CCCCN1C(=O)C(CC(=O)NCCc2ccccn2)CC(C(=O)N2CCOCC2)=C1C (stereo not drawn)	none (no result: ANO1 block, ANO1 activ, Cardiac RTF inh, cardiac RTF act)
O=C(Nc1ccn(CCCN2CCC(N3CCOCC3)CC2)c(=O)n1)OCc1ccccc1	none (no result: ANO1 block, ANO1 activ, Cardiac RTF inh, cardiac RTF act)
Cc1cc(NCC(=O)Nc2ccc(C)c(S(=O)(=O)N3CCOCC3)c2)ccc1Br	none (no result: ANO1 block, ANO1 activ, Cardiac RTF inh, cardiac RTF act)
O=c1c2ccc(Cl)cc2nc(-c2ccc([N+](=O)[O-])cc2)n1O	CRFR2-BP ag 59.2
CC(=O)c1cccc(Nc2cc(C)nc3c(C)cccc23)c1	CRFR2-BP antag 109
COc1ccccc1NC(=O)CCCCCN1C(=O)c2cccc([N+](=O)[O-])c2C1=O	none
CCOC(=O)NNC1CC(=O)N(c2ccc(OC)cc2)C1=O (stereo not drawn)	ANO1 block 100
CC(=O)N1c2c(cc(Br)cc2S(=O)(=O)NCc2cccnc2)CC1C (stereo not drawn)	none
COc1ccc(S(=O)(=O)N2CCN(c3cnccn3)CC2)cc1OC	none (no result: ANO1 block)
CCOc1ccc(-c2nc(CN3CCCCC3CCn3cccn3)c(C)o2)cc1 (stereo not drawn)	none
COC(=O)c1ccccc1NC(=O)C1CC(c2ccccc2O)=NO1 (stereo not drawn)	none
CCOc1ccccc1NC(=O)CSc1nc2nc(-c3cccs3)cc(C(F)(F)F)c2c(=O)[nH]1	ANO1 block 100
CCN(CC)c1ccc(/C=C(\C#N)C(=O)NCc2ccccc2)cc1	cardiac RTF act 36
CC(NC(=O)Cc1cccc(C(F)(F)F)c1)c1ccc(F)cc1 (stereo not drawn)	none
COc1ccc(OC2C(=O)N(c3cc(C)ccc3C)C2c2ccc(OC)c(OC)c2)cc1 (stereo not drawn)	CRFR2-BP antag 51
COC1(OC)C=CC(=O)C=C1NC(=O)c1ccccc1OC(C)=O	CRFR2-BP antag 104
O=C(COc1ccc(F)cc1)NN1C(=O)CSC1=S	none
COc1cc([N+](=O)[O-])ccc1N/C=C/C(=O)c1cccs1	CRFR2-BP ag 84, cardiac RTF act 287
Cc1ccc(NS(=O)(=O)c2ccc(C(=O)Nc3nncs3)cc2)cc1	CRFR2-BP antag 110.5 (no result: ANO1 block)
CC(=O)Nc1ccc(S(=O)(=O)NC(C)C(=O)NCC(c2ccco2)N(C)C)cc1 (stereo not drawn)	none (no result: ANO1 block)
COc1cc(NC(=O)c2ccccc2)c(OC)cc1Cl	none
NS(=O)(=O)c1ccc(CNC(=O)Cn2nc(C(F)F)cc2C(F)F)cc1	ANO1 activ -4.6 (no result: ANO1 block)
CCc1ccc([C@@H]2CC=C(C(=O)O)[C@H](c3ccccc3)N2S(=O)(=O)c2ccc(C)cc2)cc1	none
CC(C)NC(=S)N(CCc1ccncc1)C(C)C	CRFR2-BP antag 112
CC(Oc1ccc(Br)cc1)C(=O)Nc1ccc(S(=O)(=O)N(C)C2CCN(C)CC2)cc1 (stereo not drawn)	ANO1 activ -10.2, CRFR2-BP ag 95.8
Cc1cccc(NS(=O)(=O)c2ccc(C3CCCCC3)cc2)c1	ANO1 block 25
Cc1ccc(S(=O)(=O)n2cc(-c3ccccc3)c(N)n2)cc1	none
O=C(COC(=O)C1(c2ccc(F)cc2)CCCC1)NCc1ccc2c(c1)OCO2	CRFR2-BP antag 62
Cc1c(N=Cc2nc3ccccc3n2C)c(=O)n(-c2ccccc2)n1C	none
CC1(O)c2ccccc2C(=O)N1Cc1ccccc1 (stereo not drawn)	none
O=C(O)c1cccc(N/N=C/c2cc(Br)cc(Br)c2O)c1	CRFR2-BP antag 64
Cc1cc(C(=O)COC(=O)c2ccc(O)cc2)c(C)n1-c1ccccc1F	ANO1 activ -29
Cc1ccc(-n2ncc3c(N4CCCC4)ncnc32)c(C)c1	none
COc1ccc(N=Cc2cc3c(cc2O)OC(N)=C(C#N)C3c2ccccc2)cc1 (stereo not drawn)	cardiac RTF act 71.3
